Marburg entry inh = qHTS for inhibitors of binding or entry into cells for Marburg Virus; Marburg virus pseudotyped entry inhibition, cell reporter; Potency, µM (series often up to 37.8 µM), most hits filed as inhibitors; actives 1.8% (n = 300,000); AID 540276, 2011; calls by dose curve; tested in HEK293 cells
Lassa entry inh = qHTS for Inhibitors of binding or entry into cells for Lassa Virus; Lassa virus pseudotype entry inhibition, cell reporter; Potency, µM (top dose mostly 37.9 µM), most hits filed as inhibitors; actives 1.2% (n = 300,000); AID 540256, 2011; calls by dose curve; tested in HEK293 cells; further: nearly all actives have a fitted effect of over 50% in size
VACV Venus inh = qHTS for Stage-Specific Inhibitors of Vaccinia Orthopoxvirus: Venus Reporter Primary qHTS; Vaccinia virus Venus reporter expression, fluorescence; Potency, µM (highest dose often 36.5 µM), most hits filed as inhibitors; actives 0.46% (n = 330,000); AID 720580, 2013; calls by dose curve; tested in A549 cells; further: nearly all actives have a fitted effect of over 30% in size
VACV mCherry inh = qHTS for Stage-Specific Inhibitors of Vaccinia Orthopoxvirus: mCherry Reporter Primary qHTS | AID 720579, 2013 | Potency, µM (highest dose often 36.5 µM), hits mostly inhibitors | actives 0.63% (n = 310,000) | Vaccinia virus mCherry reporter infection, fluorescence; calls by dose curve; tested in A549 cells; further: nearly all actives have a fitted effect of over 35% in size
CHX counter-1 = Cycloheximide Counterscreen for Small Molecule Inhibitors of Shiga Toxin; cell reporter, cycloheximide protein synthesis inhibition counterscreen; max response, %; actives 12% (n = 300,000); AID 2314, 2010; in the data active means max response mostly above about 13%, no sharp cut-off; inactive means mostly below about 14%; further: read at 38.3 µM for the half of the compounds with a filed dose
Shiga toxin inh = A qHTS for Small Molecule Inhibitors of Shiga Toxin | Vero cells, Shiga toxin protein synthesis inhibition reporter | inhibition, % at 38.7 µM | actives 9.2% (n = 290,000) | AID 2315, 2010; in the data active means inhibition mostly above about 28%, no sharp cut-off; inactive means mostly below about 43%
CHX counter-2 = Cycloheximide Counterscreen for Small Molecule Inhibitors of Shiga Toxin (Confirmatory); shares compounds with Shiga toxin inh; Cycloheximide counterscreen, protein synthesis reporter, Shiga toxin assay; Potency, µM (titrated, usually from 38.3 µM), actives largely listed as activators; actives 3% (n = 510); AID 2318, 2010; calls by dose curve
Hits are given with their value. This excerpt belongs to a sample that is enriched for hits.

How did CCOC(=O)C1=C(C)NC(=O)NC1c1ccc(OCC(=O)Nc2ccccc2)c(OC)c1 (centres undefined) do in these assays?
Marburg entry inh: inactive; VACV Venus inh: inactive; VACV mCherry inh: inactive; CHX counter-1: inactive; Shiga toxin inh: 39.4; CHX counter-2: inactive

Results for O=C(/C=C/c1ccc(Br)cc1)c1ccco1 ?
Marburg entry inh: inconclusive; Lassa entry inh: inconclusive; VACV Venus inh: inactive; VACV mCherry inh: inactive; CHX counter-1: 29.2; Shiga toxin inh: 64.0

Results for CC(Oc1ccc(Cl)cc1Cl)c1nc(-c2ccc(NC(=O)c3cccnc3)cc2)no1 (centres undefined) ?
Marburg entry inh: 11µM; Lassa entry inh: inconclusive; VACV Venus inh: inconclusive; CHX counter-1: inactive; Shiga toxin inh: inactive

What do the screens show for `COc1ccc(OCc2cccc(C(=O)O)c2)cc1`?
Marburg entry inh: inconclusive; Lassa entry inh: inconclusive; VACV Venus inh: inactive; VACV mCherry inh: inactive; CHX counter-1: inactive; Shiga toxin inh: 52; CHX counter-2: 0.032µM

How did COc1ccc(N(CC(=O)Nc2ccc(Cl)cc2)S(=O)(=O)c2c(C)n[nH]c2C)cc1 do in these assays?
CHX counter-1: inactive; Shiga toxin inh: 23.9; CHX counter-2: inactive

How did COc1ccc(S(=O)(=O)Nc2ccc3c(c2)C(=O)N([C@H](C)CO)C[C@H](C)[C@@H](CN(C)S(=O)(=O)c2c(C)noc2C)O3)cc1 do in these assays?
VACV Venus inh: inactive; VACV mCherry inh: inactive

What do the screens show for `CCn1c(P(C)(=O)O)nc2cc(NC(=O)c3ccccc3F)ccc21`?
Marburg entry inh: inactive; Lassa entry inh: inactive; VACV Venus inh: inactive; VACV mCherry inh: inactive; CHX counter-1: inactive; Shiga toxin inh: 32.2; CHX counter-2: inactive

What do the screens show for `O=S(=O)(O)c1cccc2c(N=Nc3ccc(O)c4ncccc34)cccc12`?
Marburg entry inh: inactive; CHX counter-1: inactive; Shiga toxin inh: inactive

Results for Nc1c(-c2ccc(C(F)(F)F)cc2)nc2ncccn12 ?
VACV Venus inh: inactive; VACV mCherry inh: inconclusive

What do the screens show for `C[C@@H]1CN(Cc2ccc3c(c2)CN(C(=O)CCc2nc4ccc(F)cc4[nH]2)CCO3)C[C@H](C)O1`?
VACV Venus inh: inactive; VACV mCherry inh: inactive

Results for O=C(NCC1Cc2cccc(-c3ncccn3)c2O1)C1CCCO1 (centres undefined) ?
VACV Venus inh: inactive; VACV mCherry inh: inactive

Results for COc1ccc(NS(=O)(=O)c2ccc(OC)c(N(C)S(=O)(=O)c3ccc(Cl)cc3)c2)cc1 ?
Marburg entry inh: inconclusive; Lassa entry inh: inconclusive; VACV Venus inh: inconclusive; VACV mCherry inh: inconclusive; CHX counter-1: inactive; Shiga toxin inh: inactive

How did O=C(Cc1ccc(Cl)cc1Cl)NCC1(N2CCOCC2)CCCCC1 do in these assays?
Marburg entry inh: inactive; Lassa entry inh: inactive; VACV Venus inh: inactive; VACV mCherry inh: inactive; CHX counter-1: inactive; Shiga toxin inh: inactive

What do the screens show for `N#C/C=C1/NC(=O)c2ccccc2S1`?
Marburg entry inh: inactive; Lassa entry inh: inactive; VACV Venus inh: inactive; CHX counter-1: inactive; Shiga toxin inh: 71; CHX counter-2: inactive

What do the screens show for `CC(=O)Nc1cccc2ncccc12`?
Marburg entry inh: inactive; Lassa entry inh: inactive; VACV Venus inh: inactive; VACV mCherry inh: inactive; CHX counter-1: inactive; Shiga toxin inh: 40.7; CHX counter-2: inactive

Results for COc1ccc(-c2cc(-c3ccccc3O)[nH]n2)cc1OC ?
Marburg entry inh: inactive; Lassa entry inh: inconclusive; CHX counter-1: inactive; Shiga toxin inh: 81; CHX counter-2: 2.5µM

How did O=C(Nc1nc(-c2ccc(Br)cc2)cs1)c1cccnc1 do in these assays?
Marburg entry inh: inactive; Lassa entry inh: inactive; VACV Venus inh: inactive; VACV mCherry inh: inactive; CHX counter-1: inactive; Shiga toxin inh: inactive

How did CC1=C(C)C(OCCBr)N(c2cc(O)c(Cl)cc2F)C1=O (centres undefined) do in these assays?
Marburg entry inh: inactive; Lassa entry inh: inactive; VACV Venus inh: inactive; VACV mCherry inh: inactive; CHX counter-1: inactive; Shiga toxin inh: 43; CHX counter-2: inactive

What do the screens show for `COc1ccccc1C(=O)NNC(=O)c1ccc2ccccc2c1`?
CHX counter-1: inactive; CHX counter-2: inactive

What do the screens show for `Cc1ccc(NC(=O)COC(=O)c2ccc([N+](=O)[O-])s2)c(C)c1`?
Marburg entry inh: inactive; Lassa entry inh: inactive; CHX counter-1: inactive; Shiga toxin inh: inactive

Results for Cc1ncsc1C(=O)Nc1nc2c(s1)CC(C)CC2 (centres undefined) ?
Marburg entry inh: inconclusive; Lassa entry inh: inactive; CHX counter-1: 26.9; Shiga toxin inh: 82.3

How did Cc1cc(C)n(-c2nc3c(c(=O)[nH]c(=O)n3C)n2Cc2cccc(Br)c2)n1 do in these assays?
Marburg entry inh: inactive; Lassa entry inh: inactive; VACV Venus inh: inactive; CHX counter-1: inactive; Shiga toxin inh: 84.2; CHX counter-2: inactive

What do the screens show for `Cc1ccc2nc(COc3cccc(NC(=O)COc4ccccc4F)c3)cc(=O)n2c1`?
Lassa entry inh: inactive; VACV Venus inh: inactive; VACV mCherry inh: inactive

Results for CCCNC(=S)N1CCN(c2nc(-c3cccc(OC)c3)cs2)CC1 ?
Marburg entry inh: inactive; Lassa entry inh: inactive; VACV Venus inh: inactive; VACV mCherry inh: inactive; CHX counter-1: 13.2; Shiga toxin inh: inactive

What do the screens show for `O=C(c1cc2c(s1)-c1ccccc1OC2)N1CCN(c2ccccc2)CC1`?
Marburg entry inh: inactive; VACV Venus inh: inactive; VACV mCherry inh: inactive; CHX counter-1: inactive; Shiga toxin inh: 61.7; CHX counter-2: inactive

What do the screens show for `CCOC(=O)c1c(NC(=O)CSc2nc3cccnc3n2C)sc(C(C)=O)c1C`?
Marburg entry inh: 10µM; Lassa entry inh: inactive; VACV Venus inh: inactive; VACV mCherry inh: inactive; CHX counter-1: inactive; Shiga toxin inh: inactive

Results for Cc1noc(-c2ccc(-c3noc(-c4ccc(F)cc4)n3)cc2)n1 ?
Lassa entry inh: inactive; VACV Venus inh: inactive; VACV mCherry inh: inactive

Results for CC1=C(C(=O)Nc2cccnc2)C(c2ccc(F)cc2)n2nc(-c3cccc(C)c3)nc2N1 (centres undefined) ?
Marburg entry inh: inconclusive; Lassa entry inh: inactive; VACV Venus inh: inactive; VACV mCherry inh: inactive

What do the screens show for `Cc1cc(Nc2ccccc2)n(-c2cccc(Cl)c2)n1`?
Marburg entry inh: inactive; Lassa entry inh: inactive; CHX counter-1: inactive; Shiga toxin inh: inactive

Results for CCOc1ccc(S(=O)(=O)Nc2ccc(C(=O)NNC(=O)c3ccncc3)cc2)cc1 ?
Marburg entry inh: inactive; Lassa entry inh: inactive; VACV Venus inh: inactive; VACV mCherry inh: inactive

Results for O=C(O)CCCC(=O)N1CCCC1 ?
Marburg entry inh: inconclusive; Lassa entry inh: inactive; VACV Venus inh: inactive; VACV mCherry inh: inactive; CHX counter-1: inactive; Shiga toxin inh: inactive

What do the screens show for `Cc1ccc(C(CC(=O)NCc2ccco2)c2ccc(OC(C)C)cc2)cc1` (centres undefined)?
Marburg entry inh: inactive; Lassa entry inh: inactive; CHX counter-1: inactive; Shiga toxin inh: 42; CHX counter-2: inactive

Compound activity from PubChem BioAssay.
